Measurements: PubChem BioAssay AID1159580 (chemical genetic matrix, 2015)
The campaign covered roughly 5,500 compounds. About 2,000 (36%) were called active. About 18% were inconclusive and are not listed. Rule as the data show it: active = normalized growth mostly below about 0.91 (no sharp cut-off); inconclusive = no clear call, values can overlap the other calls; inactive = mostly above about 0.92. Some of the results follow.

Experiment: chemical genetic growth profiling, strain panel (AID 1159580);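 also: tested at 20 µM; growth read once vehicle control cultures reached saturation at 30 °C; 1 = growth at the plate median or of vehicle wells; lower values mean less growth of the strain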
Conditions: growth OD

Measured: normalized growth

CC(=O)OCC(=O)[C@@]1(O)[C@H](OC(C)=O)CC2C3CCC4=CC(=O)C=C[C@]4(C)[C@@]3(F)[C@@H](O)C[C@@]21C (some centres not stated)
inactive: S. cerevisiae deletion strains, locus YJR066W, strain TOR1, active compounds read low 0.935 | S. cerevisiae deletion strains, locus YKL009W, strain mrt4, active compounds read low 0.993 | S. cerevisiae deletion strains, locus YKL068W, active compounds read low 0.994 | S. cerevisiae deletion strains, locus YKL085W, strain MDH1 (second series), active compounds read low 1 | S. cerevisiae deletion strains, locus YKL085W, strain MDH1, active compounds read low 1 | S. cerevisiae deletion strains, locus YKL160W, strain elf1, active compounds read low 1.02 | S. cerevisiae deletion strains, locus YKL190W, strain CNB1, active compounds read low 0.996 | S. cerevisiae deletion strains, locus YKR001C, strain vps1, active compounds read low 0.999 | S. cerevisiae deletion strains, locus YKR026C, strain gcn3, active compounds read low 0.993 | S. cerevisiae deletion strains, locus YKR091W, strain srl3, active compounds read low 0.986 | S. cerevisiae deletion strains, locus YLL001W, strain dnm1, active compounds read low 1.03 | S. cerevisiae deletion strains, locus YLL026W, active compounds read low 1 | S. cerevisiae deletion strains, locus YLL041C, strain sdh2, active compounds read low 0.985 | S. cerevisiae deletion strains, locus YLR027C, strain aat2, active compounds read low 1.01 | S. cerevisiae deletion strains, locus YLR039C, strain RIC1, active compounds read low 0.995 | S. cerevisiae deletion strains, locus YLR058C, strain SHM2, active compounds read low 0.98 | S. cerevisiae deletion strains, locus YLR102C, strain apc9, active compounds read low 0.999 | S. cerevisiae deletion strains, locus YLR113W, strain HOG1, active compounds read low 0.98 | S. cerevisiae deletion strains, locus YLR221C, strain rsa3, active compounds read low 0.956 | S. cerevisiae deletion strains, locus YLR258W, strain gsy2, active compounds read low 0.982 | S. cerevisiae deletion strains, locus YLR262C, strain YPT6 (second series), active compounds read low 1.01 | S. cerevisiae deletion strains, locus YLR262C, strain YPT6, active compounds read low 0.974 | S. cerevisiae deletion strains, locus YLR268W, strain sec22, active compounds read low 1.06 | S. cerevisiae deletion strains, locus YLR320W, strain mms22, active compounds read low 0.97 | S. cerevisiae deletion strains, locus YLR330W, strain CHS5, active compounds read low 0.993 | S. cerevisiae deletion strains, locus YLR342W, strain FKS1 (second series), active compounds read low 1.01 | S. cerevisiae deletion strains, locus YLR342W, strain FKS1, active compounds read low 1.02 | S. cerevisiae deletion strains, locus YLR357W, strain rsc2, active compounds read low 0.974 | S. cerevisiae deletion strains, locus YLR370C, strain arc18, active compounds read low 0.99 | S. cerevisiae deletion strains, locus YLR371W, strain rom2, active compounds read low 0.983 | S. cerevisiae deletion strains, locus YLR384C, strain iki3, active compounds read low 0.996 | S. cerevisiae deletion strains, locus YLR418C, strain cdc73, active compounds read low 1 | S. cerevisiae deletion strains, locus YML016C, strain PPZ1, active compounds read low 0.996 | S. cerevisiae deletion strains, locus YML032C, strain rad52, active compounds read low 1.01 | S. cerevisiae deletion strains, locus YML120C, strain ndi1, active compounds read low 1 | S. cerevisiae deletion strains, locus YML124C, strain tub3, active compounds read low 0.991 | S. cerevisiae deletion strains, locus YMR058W, strain fet3, active compounds read low 0.991 | S. cerevisiae deletion strains, locus YMR078C, strain ctf18, active compounds read low 0.987 | S. cerevisiae deletion strains, locus YMR125W, strain sto1, active compounds read low 0.983 | S. cerevisiae deletion strains, locus YMR129W, active compounds read low 0.967 | S. cerevisiae deletion strains, locus YMR205C, strain PFK2, active compounds read low 1.02 | S. cerevisiae deletion strains, locus YMR223W, strain ubp8, active compounds read low 0.98 | S. cerevisiae deletion strains, locus YMR231W, strain pep5, active compounds read low 1 | S. cerevisiae deletion strains, locus YMR263W, strain SAP30, active compounds read low 0.991 | S. cerevisiae deletion strains, locus YMR307W, strain GAS1, active compounds read low 1 | S. cerevisiae deletion strains, locus YNL067W, strain RPL9B, active compounds read low 0.998 | S. cerevisiae deletion strains, locus YNL071W, strain lat1, active compounds read low 0.974 | S. cerevisiae deletion strains, locus YNL183C, strain NPR1, active compounds read low 0.949 | S. cerevisiae deletion strains, locus YNL209W, strain ssb2, active compounds read low 0.986 | S. cerevisiae deletion strains, locus YNL233W, strain BNI4, active compounds read low 0.986 | S. cerevisiae deletion strains, locus YNL248C, strain rpa49, active compounds read low 0.937 | S. cerevisiae deletion strains, locus YNL250W, strain rad50, active compounds read low 0.985 | S. cerevisiae deletion strains, locus YNL271C, strain bni1, active compounds read low 0.997 | S. cerevisiae deletion strains, locus YNL298W, strain CLA4, active compounds read low 1 | S. cerevisiae deletion strains, locus YNL307C, strain MCK1, active compounds read low 0.998 | S. cerevisiae deletion strains, locus YNL322C, strain KRE1 (second series), active compounds read low 0.998 | S. cerevisiae deletion strains, locus YNR049C, strain mso1, active compounds read low 0.979 | S. cerevisiae deletion strains, locus YNR052C, strain pop2, active compounds read low 1 | S. cerevisiae deletion strains, locus YOL006C, strain TOP1, active compounds read low 0.959 | S. cerevisiae deletion strains, locus YOL012C, strain htz1 1.14 | S. cerevisiae deletion strains, locus YOL147C, strain pex11, active compounds read low 0.994 | S. cerevisiae deletion strains, locus YOR001W, strain rrp6, active compounds read low 1 | S. cerevisiae deletion strains, locus YOR061W, strain CKA2, active compounds read low 0.963 | S. cerevisiae deletion strains, locus YOR069W, strain VPS5, active compounds read low 0.993 | S. cerevisiae deletion strains, locus YOR070C, strain gyp1, active compounds read low 0.989 | S. cerevisiae deletion strains, locus YOR080W, strain dia2, active compounds read low 0.997 | S. cerevisiae deletion strains, locus YOR083W, strain WHI5, active compounds read low 1.01 | S. cerevisiae deletion strains, locus YOR106W, strain vam3, active compounds read low 1.02 | S. cerevisiae deletion strains, locus YOR136W, strain idh2, active compounds read low 0.981 | S. cerevisiae deletion strains, locus YOR144C, strain elg1, active compounds read low 0.998 | S. cerevisiae deletion strains, locus YOR184W, strain ser1, active compounds read low 0.986 | S. cerevisiae deletion strains, locus YOR231W, strain MKK1, active compounds read low 0.982 | S. cerevisiae deletion strains, locus YOR265W, strain rbl2, active compounds read low 0.982 | S. cerevisiae deletion strains, locus YOR270C, strain vph1, active compounds read low 0.973 | S. cerevisiae deletion strains, locus YOR290C, strain snf2, active compounds read low 0.952 | S. cerevisiae deletion strains, locus YOR316C, strain cot1, active compounds read low 0.993 | S. cerevisiae deletion strains, locus YPL051W, strain arl3, active compounds read low 1.01 | S. cerevisiae deletion strains, locus YPL078C, strain atp4, active compounds read low 1.02 | S. cerevisiae deletion strains, locus YPL106C, strain sse1, active compounds read low 0.982 | S. cerevisiae deletion strains, locus YPL240C, strain hsp82, active compounds read low 1 | S. cerevisiae deletion strains, locus YPL256C, strain CLN2, active compounds read low 0.969 | S. cerevisiae deletion strains, locus YPR119W, strain clb2, active compounds read low 0.998 | S. cerevisiae deletion strains, locus YPR141C, strain kar3, active compounds read low 0.982 | S. cerevisiae deletion strains, locus YPR163C, strain tif3, active compounds read low 0.985 | S. cerevisiae deletion strains, locus YPR167C, strain met16, active compounds read low 0.992 | S. cerevisiae deletion strains, strain wtn01, active compounds read low 1 | S. cerevisiae strains, strain wild type, active compounds read low 0.983
